Among the data in paper PMC11062922 (Nature Chemical Biology, 2023) are potency estimated from few doses values, retold here.

Common to all, as to parameters: species or system human, MV4-11 + K-562 + COLO205 + SK-N-BE2 + OVCAR-8
The subject of one assay is PBK. To be noted: read-out: apparent Kd; compound concentrations:100 nM and 1000 nM (sheet 'Samples'); n = 1.
The next assay relates to MAPKAPK2. The following applies: read-out: apparent Kd; compound concentrations: 100 nM and 1000 nM (sheet 'Samples'), CATDS: 1; n = 1.
The next assay has as its system NNT. The following applies: read-out: apparent Kd; compound concentrations:100 nM and 1000 nM (sheet 'Samples'); n = 1.
The subject of a further assay is NQO2. The following applies: read-out: apparent Kd, n = 1.
The test system of the next assay is TGFBR1. The following applies: read-out: apparent Kd; compound concentrations:100 nM and 1000 nM (sheet 'Samples'); n = 1.
The test system of a further assay is PDGFRB. To be noted: read-out: apparent Kd, compound concentrations: 100 nM and 1000 nM (sheet 'Samples'), n = 1.
The subject of another assay is PIK3CA. To be noted: read-out: apparent Kd, compound concentrations: 100 nM and 1000 nM (sheet 'Samples'), n = 1.
In another assay the test system is PDXK. To be noted: read-out: apparent Kd, compound concentrations: 100 nM and 1000 nM (sheet 'Samples'), n = 1.
Another assay relates to STK26. To be noted: read-out: apparent Kd; compound concentrations: 100 nM and 1000 nM (sheet 'Samples'), CATDS: 0.52714165558765103; n = 1.
For the next assay, the system named is PIK3C3. To be noted: read-out: apparent Kd, compound concentrations: 100 nM and 1000 nM (sheet 'Samples'), n = 1.
The test system of another assay is PIK3CB. The following applies: read-out: apparent Kd, compound concentrations: 100 nM and 1000 nM (sheet 'Samples'), n = 1.
In another assay the test system is PIK3CD. To be noted: read-out: apparent Kd, compound concentrations: 100 nM and 1000 nM (sheet 'Samples'), n = 1.
The next assay deals with PIK3CG. To be noted: read-out: apparent Kd, compound concentrations: 100 nM and 1000 nM (sheet 'Samples'), n = 1.
In the next assay the test system is PRKDC. To be noted: read-out: apparent Kd, compound concentrations: 100 nM and 1000 nM (sheet 'Samples'), n = 1.
The test system of another assay is PI4KA. To be noted: read-out: apparent Kd, compound concentrations: 100 nM and 1000 nM (sheet 'Samples'), n = 1.
The test system of the next assay is PI4KB. The following applies: read-out: apparent Kd, compound concentrations: 100 nM and 1000 nM (sheet 'Samples'), n = 1.
The test system of another assay is PIK3C2A. The following applies: read-out: apparent Kd; compound concentrations: 100 nM and 1000 nM (sheet 'Samples'), CATDS: 5.6745724082573501E-2; n = 1.
For a further assay, the system named is PIK3C2B. The following applies: read-out: apparent Kd; compound concentrations: 100 nM and 1000 nM (sheet 'Samples'), CATDS: 8.3411679268076702E-2; n = 1.
Another assay deals with PIM2. The following applies: read-out: apparent Kd; compound concentrations: 100 nM and 1000 nM (sheet 'Samples'), CATDS: 5.9438014075045897E-2; n = 1.
For another assay, the system named is PKN3. To be noted: read-out: apparent Kd; compound concentrations: 100 nM and 1000 nM (sheet 'Samples'), CATDS: 0.47947466272848499; n = 1.
Another assay concerns TGFBR2. To be noted: read-out: apparent Kd; compound concentrations: 100 nM and 1000 nM (sheet 'Samples'), CATDS: 0.45581202141121302; n = 1.

Molecules are shown by their SMILES. Read-outs that look alike come from different tables or passages of the source.

With `Cn1ncc2cc(-c3cnc(N)c(Cl)c3N3CCC4(CCNC4=O)CC3)ccc21` [CCT251921], in the assay with PBK, the potency estimated from few doses is 1570 nM.

In the case of `CCS(=O)(=O)c1ccc(OC)c(Nc2nccc(-c3c(-c4cccc(NC(=O)c5c(F)cccc5F)c4)nn4ncccc34)n2)c1` [GSK326180A], in the assay on MAPKAPK2, the potency estimated from few doses was 1390 nM.

Regarding `Fc1cccc(COc2ccc(Nc3ncnc4sc(-c5cccs5)cc34)cc2Cl)c1` [GW684626B], in the assay on NNT, the potency estimated from few doses was 1210 nM.

`CCn1c(-c2nonc2N)nc2ccc(F)cc21` [GW785404X]: the potency estimated from few doses in the assay on NQO2 (compound concentrations: 100 nM and 1000 nM (sheet 'Samples'), CATDS: 1) is 339 nM.

In the case of `FC(F)(F)c1ccc(-c2cc(-c3c[nH]nc3-c3ccccn3)ccn2)cc1` [GW599550X], the potency estimated from few doses in the assay with NQO2 (compound concentrations:100 nM and 1000 nM (sheet 'Samples')) was 1070 nM; in the assay on TGFBR1 it was 1520 nM.

`O=C(NCCNc1ccnc(Nc2ccc(F)cc2)n1)Nc1ccccc1F` [GSK1379880A]: the results for the potency estimated from few doses with PDGFRB (CATDS: 0.36710217729011002) and with PIK3CA (CATDS: 0.78372192939813501) were 1450 nM and 233 nM, respectively.

Regarding `COc1ccc(-c2coc3ncnc(N)c23)cc1` [GW642125X], in the assay on PDGFRB (CATDS: 1), the potency estimated from few doses was 1540 nM.

For the compound `Cn1ccc(-c2cccc(Nc3ccnc4cc(-c5nccs5)ccc34)c2)n1` [GW525701_KCGS], the potency estimated from few doses is 1690 nM in the assay with PDXK (CATDS: 0.47551644164597001) and 1370 nM in the assay with STK26.

`CCn1c(-c2ccoc2)nc2cnccc21` [SB-733887]: the potency estimated from few doses in the assay with PDXK (CATDS: 1) was 1740 nM.

As to `COc1ncc(-c2cc(-c3ncc(CN4C[C@@H](C)O[C@@H](C)C4)o3)c3cn[nH]c3c2)cc1NS(C)(=O)=O` [GSK2292767], the potency estimated from few doses in the assay on PDXK (CATDS: 9.0064918958082996E-2) was 779 nM; with PIK3C3 (CATDS: 0.16198268418526299), 70.7 nM; in the assay on PIK3CA (CATDS: 0.29964038012822602), 9.18 nM; in the assay on PIK3CB (CATDS: 0.10653178363766699), 335 nM; in the assay on PIK3CD (CATDS: 0.86289624081171401), 0.614 nM; with PIK3CG (CATDS: 0.13255621983520199), 142 nM. Further, the potency estimated from few doses in the assay with PRKDC (CATDS: 9.7121910991741403E-2) is 515 nM.

`CN(C)S(=O)(=O)c1cc(-c2ccc3nccc(-c4cccc(S(N)(=O)=O)c4)c3c2)cnc1N` [GSK1669921A]: the potency estimated from few doses is 1300 nM in the assay on PI4KA (CATDS: 0.112986099678868); 23 nM with PIK3CA (CATDS: 0.37789009746554098); 777 nM with PIK3CB (CATDS: 0.12770502550951299); 9.62 nM in the assay on PIK3CD (CATDS: 0.59190161407117303); 466 nM with PIK3CG (CATDS: 0.14675867951409499); 920 nM in the assay with PRKDC (CATDS: 0.12241161716625901).

Regarding `CN(C)CCOc1ccc(-c2cc(-c3ccc(Cl)c(O)c3)c(-c3ccncc3)[nH]2)cc1.CN(C)CCOc1ccc(-c2cc(-c3ccc(Cl)c(O)c3)c(-c3ccncc3)[nH]2)cc1.Cl.Cl` [SB-684387-B], the potency estimated from few doses with PI4KA (CATDS: 0.33665131532266801) is 1060 nM; in the assay on PIK3CA (CATDS: 0.97128160740856295), 16 nM.

`Nc1ncc(-c2ccc3nccc(-c4ccncc4)c3c2)cc1S(=O)(=O)N1CCCCC1` [GSK1693850A]: the potency estimated from few doses was 464 nM in the assay with PI4KA (CATDS: 8.4526475439373194E-2); 777 nM in the assay with PI4KB (CATDS: 7.2380110997406405E-2); 2320 nM with PIK3C2A; 483 nM in the assay on PIK3C2B; 1120 nM with PIK3C3 (CATDS: 6.5868178094699706E-2); 6.74 nM in the assay on PIK3CA (CATDS: 0.402374173970307). Further, the potency estimated from few doses was 406 nM in the assay with PIK3CB (CATDS: 8.8291431205062498E-2); 4.69 nM with PIK3CD (CATDS: 0.491044301139066); 88.7 nM in the assay with PIK3CG (CATDS: 0.150773969962682); 1790 nM with PIM2; 398 nM in the assay on PRKDC (CATDS: 8.88426876970108E-2).

With `Nc1c(C(=O)c2cccc(C(O)(CO)CO)c2)cnn1-c1ccc(F)cc1` [RO3201790-000], the potency estimated from few doses is 888 nM in the assay on PI4KB (CATDS: 0.52236122392279105) and 1050 nM with PKN3.

As to `COC(=O)C(NC(=O)NC1CCN(c2ccnc(Nc3ccc(F)cc3)n2)C1)c1ccccc1` (stereo not shown) [GSK1379712_KCGS], the potency estimated from few doses was 946 nM in the assay on PI4KB (CATDS: 0.55367516713285103) and 1400 nM in the assay with TGFBR2.

Regarding `CCCc1ccc(S(=O)(=O)NC2CCN(c3ccnc(Nc4ccc(OC)cc4)n3)C2)cc1` (stereo not shown) [GSK1379737A], in the assay on PI4KB (CATDS: 1), the potency estimated from few doses was 901 nM.
